The values that follow come from PubChem BioAssay AID1851 (National Center for Advancing Translational Sciences (NCATS), 2009).

SMILES strings stand for the structures. The campaign covered roughly 16,000 compounds. About 4,000 (25%) were called active. About 26% were inconclusive and are not listed. The call rests on the fitted dose curve; in most records, active means well fitted curve in the direction sought with a large enough effect; inconclusive means small, poorly fitted or top-dose-only effect, or effect the other way; inactive means no such curve, though single readings can be large or run the other way. A selection follows.
On the % scale 0 is the no-effect control and ±100 the full control effect.

For this experiment, the target named is Cytochrome P450 2C9 (Homo sapiens) (UniProt P11712). Nature of the experiment: Cytochrome panel assay with activity outcomes. The conditions noted are these: recombinant CYP, pro-luciferin dealkylation, luminescence, p450-cyp2c9; series mostly up to 57.1 µM; activity, negative = inhibition: at the top concentration. Here is the method: The P450 gene superfamily is involved in the metabolism and clearance of xenobiotics. This assay used various human CYP P450 isozymes to measure the dealkylation of various pro-luciferin substrates to luciferin. The luciferin is then measured by luminescence after the addition of a luciferase detection reagent. Pro-luciferin substrate concentration in the assay was equal to its KM for its CYP P450 isozyme. Inhibitors and some substrates limit the production of luciferin, and decrease measured luminescence.
Chain of Cytochrome P450 2C9 (Homo sapiens) (P11712 whole entry, looked up): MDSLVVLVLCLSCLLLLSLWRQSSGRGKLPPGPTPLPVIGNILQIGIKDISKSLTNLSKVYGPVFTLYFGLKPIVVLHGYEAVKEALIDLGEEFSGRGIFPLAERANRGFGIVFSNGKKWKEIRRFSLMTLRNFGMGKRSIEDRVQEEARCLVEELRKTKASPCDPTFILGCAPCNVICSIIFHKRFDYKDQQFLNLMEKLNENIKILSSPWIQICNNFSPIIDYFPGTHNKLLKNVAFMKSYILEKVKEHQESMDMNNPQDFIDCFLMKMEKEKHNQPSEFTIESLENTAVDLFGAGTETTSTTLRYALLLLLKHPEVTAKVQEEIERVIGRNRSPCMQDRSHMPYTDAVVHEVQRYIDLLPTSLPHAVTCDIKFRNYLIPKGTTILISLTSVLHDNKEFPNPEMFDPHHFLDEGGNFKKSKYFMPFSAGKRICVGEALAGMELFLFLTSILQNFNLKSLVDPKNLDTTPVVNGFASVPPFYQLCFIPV
NCGC Assay Protocol Summary:
1, Reagent, 2 uL, Isozyme and Pro-Luciferin
2, Library compounds, 23 nl, 40 uM to 0.24 nM dilution series
3, Controls, 23 nl, Isozyme specific inhibitor
4, Reagent, 2 uL, NADPH regeneration solution
5, Incubation time, 60 min, Isozyme specific temperature
6, Reagent, 4ul, Detection reagent
7, Incubation time, 20 min, Isozyme specific temperature
8, Detection, 1 sec, ViewLux luminescent read
The luciferase-based P450-GloTM Screening Systems were obtained from Promega (Madison, WI) for CYP 1A2 (V9770), CYP 2C9 (V9790), CYP2 C19 (V9880), CYP 2D6 (V9890), and CYP 3A4 Luciferin-PPXE (V9910) and were adapted for 1,536-well microplates and an automated protocol. The control compounds furafylline for 1A2 (F124), sulfaphenazole for CYP 2C9 (S0758), ketoconazole for CYP 2C19 (K1003), quinidine for 2D6 (Q3625), and ketoconazole for 3A4 (K1003) were purchased from Sigma Aldrich (St. Louis, MO). Recombinant P450 enzymes were obtained from baculovirus constructs expressed in insect cells (BD/Gentest).
Medium-binding white solid Kalypsys plates used. Mixtures kept on ice. 1A2: 10 nM 1A2, 100 uM Luc-ME, 100 mM KPO4; 2C9: 10 nM 2C9, 100 uM Luc-H, 25 mM KPO4; 2C19: 5 nM 2C19, 10 uM Luc-H EGE, 50 mM KPO4; 2D6: 5 nM 2D6, 30 uM Luc-ME EGE, 100 mM KPO4; 3A4: 10 nM, 25 uM Luc-PPXE. All amounts are reflected in their final concentration, working concentration is 2x.
NADPH regeneration solution: 1.3 mM NADP+, 3.3 mM glucose-6-phosphate, 3.3 mM MgCl2, 0.4 U/mL glucose-6-phosphate dehydrogenase for all isozymes, 200 mM KPO4 for 3A4. Mixture prepared at RT but kept on ice during automated run.
RT incubation in auxilliary plate hotel for 1A2, 2D6, and 3A4; 37C for 2C9 and 2C19.
Keywords: P450, CYP1A2, CYP2C19, CYP2C9, CYP2D6, CYP3A4, Luciferase, MLSMR, MLSCN, NIH Roadmap, qHTS, NCGC
Regarding `O=S(=O)(O)c1ccc2c(N=Nc3cccc4ccccc34)c(O)c(S(=O)(=O)O)cc2c1`, the activity, negative = inhibition was -3.82% [at 11.4 µM] (inactive).

As a reminder, the AC50 is the concentration giving half of the maximal activity seen. As to `CC(C)c1ccc(CN(C(=O)C2COc3ccccc3O2)C2CCS(=O)(=O)C2)cc1` (stereo not given), the AC50 is 11.2 µM (active).

For `CC(C)N=c1scc(-c2ccco2)n1/N=C/c1ccc(O)c(O)c1`, the AC50 was 11.2 µM (active).

For `C=C1C=C(Br)C2(OCCCO2)[C@H]2OC12` (stereo not given in full), the activity, negative = inhibition is 13.6% [at 11.4 µM] (inactive).

Turning to `O=c1c2ccccc2nc2n1CCC2`, the “activity, negative = inhibition” value was -23% (inactive).

With `COc1ccc(/C=N/NC(=O)CCCOc2ccc(Cl)cc2Cl)cc1[N+](=O)[O-]`, the AC50 was 2.24 µM (active).

Take `O=C(O)c1cccc2cccc(-c3cccc4cccc(C(=O)O)c34)c12`: the activity, negative = inhibition is -4.84% [at 11.4 µM] (inactive).

Regarding `CCc1nc(SCC(=O)c2ccc(Cl)s2)c2oc3ccccc3c2n1`, the AC50 is 1.12 µM (active).

With `Cc1ccc(NC(=O)c2sc3ccccc3c2Cl)nc1`, the “activity, negative = inhibition” value is -9.76% (inactive).

In the case of `N=C(N)SCCc1ccc(OCc2ccc([N+](=O)[O-])cc2)cc1`, the “activity, negative = inhibition” value is 12.8% (inactive).

Take `CCCC1C(=O)N(c2ccccc2)C1c1ccccc1` (stereo not given): the AC50 was 10 µM (active).

`CN(C)/C=C/C(=O)c1ccc(F)cc1`: the “activity, negative = inhibition” value is -17.2% (inactive).

As for `c1ccc(Nc2ncncc2-c2ccc3c(c2)OCO3)cc1`, the activity, negative = inhibition is -20.1% [at 2.29 µM] (inactive).

As for `Cc1ccc(S(=O)(=O)N(Cc2ccccc2)c2ccccc2C(=O)NCc2ccco2)cc1`, the AC50 is 0.0398 µM (active).

`CC1(C)CC(=O)c2cnc(N)nc2C1`: the “activity, negative = inhibition” value is -20% (inactive).

Regarding `O=C(Nc1ccc(S(=O)(=O)N2CCCCC2)cc1)c1ccc(CN2CCc3ccccc3C2)cc1`, the AC50 was 3.16 µM (active).

Consider `COCCNC(=O)c1cn(Cc2c(F)cccc2Cl)nn1`, for which the “activity, negative = inhibition” value was -7.08% (inactive).

For `COc1cc2nc3c(c([Si](C)(C)C(C)(C)C)c2cc1OC)Cn1c-3cccc1=O`, the AC50 is 15.8 µM (active).

With `N[C@@](CCc1ccccc1)(C(=O)O)c1ccccc1`, the “activity, negative = inhibition” value was -3.36% [at 11.4 µM] (inactive).

On to `COc1cc(N=C(N)N=C(N)N)c2ncccc2c1`, for which the activity, negative = inhibition is 8.03% [at 11.4 µM] (inactive).

For the compound `CC[N+](CC)(CC)CCOc1ccc(/C=C\c2ccccc2)cc1`, the “activity, negative = inhibition” value is 15.3% (inactive).

For `O=Nc1c(O)n(Cc2cccc(Cl)c2)c2ccccc12`, the AC50 is 2.51 µM (active).

With `COCC(=O)N1CCC2(CC1)CCN(c1ccccn1)CC2`, the “activity, negative = inhibition” value is -6.99% (inactive).

As for `c1cncc(-c2cncnc2-n2ccnc2)c1`, the activity, negative = inhibition is 8.83% [at 2.29 µM] (inactive).

With `CC(=O)C=NCC(=O)O`, the activity, negative = inhibition is -1.6% [at 11.4 µM] (inactive).

Turning to `CC(=O)O[C@H]1C2=CO[C@H](C)[C@H]3[C@H]4C5=C([C@H](O)[C@H]6O[C@@H]6C5=O)[C@H](O[C@H]4C)[C@@]23C(=O)[C@H]2O[C@@H]21`, the activity, negative = inhibition was 19.9% [at 11.4 µM] (inactive).

For `CC1(C)CC(=O)C(C(C#Cc2ccccc2)C2=C(O)CC(C)(C)CC2=O)=C(O)C1`, the AC50 was 15.8 µM (active).

`COc1ncc2nc(-c3ccccc3)c(=O)n(C)c2n1`: the “activity, negative = inhibition” value is -14.7% (inactive).

`COc1ncc2ncc(=O)n(C)c2n1`: the “activity, negative = inhibition” value was 14.6% (inactive).

Turning to `CCOC(=O)C1=C(C)NC2(O)c3ccccc3C(=O)C12O` (stereo not given), the “activity, negative = inhibition” value is -5.48% (inactive).

With `Fc1cccc(CSc2ncnc3c2ncn3[C@H]2CCCS2)c1`, the activity, negative = inhibition was 9.41% [at 11.4 µM] (inactive).

On to `Cc1noc(C)c1C(=O)N1CCC[C@@]2(CCN(Cc3ccccc3)C2)C1`, for which the “activity, negative = inhibition” value was -14% (inactive).

Turning to `c1ccc(C(c2ccccc2)N2CCCC3(CCNCC3)C2)cc1`, the “activity, negative = inhibition” value is -17.7% (inactive).

Regarding `O=C1C(Cc2ccccc2)C(c2ccccc2)N1c1ccccc1` (stereo not given), the AC50 is 7.08 µM (active).

As for `COCCNC(=O)COc1ccc(OCCNC[C@@H](O)COc2ccccc2)cc1`, the “activity, negative = inhibition” value was 18.8% (inactive).

In the case of `Clc1ccccc1-c1ccc2ncnc(NC3CCNCC3)c2c1`, the activity, negative = inhibition is 20.4% [at 2.29 µM] (inactive).

With `CC(=O)N1CCC2(CCCN(C(=O)Nc3cccc(F)c3)C2)CC1`, the “activity, negative = inhibition” value was -0.517% (inactive).

Regarding `Cc1ccc(S(=O)(=O)N/N=C/c2ccc(OC3CSC3)cc2)cc1`, the AC50 is 1.41 µM (active).

On to `CNCCNS(=O)(=O)c1cccc2cnccc12`, for which the “activity, negative = inhibition” value is -29.4% (inactive).

With `Cc1c(CC(C)(C)C(=O)O)n(Cc2ccc(Cl)cc2)c2ccc(F)cc12`, the “activity, negative = inhibition” value is 35.9% (inactive).

For `CNC(=S)NNC(=O)c1sccc1OCc1ccc(C)cc1`, the “activity, negative = inhibition” value was -25.3% (inactive).

Turning to `O=C1OCCC1Sc1nnnn1-c1ccccc1` (stereo not given), the “activity, negative = inhibition” value was -15.2% (inactive).

With `CCCCC(=O)Nc1ccc(C(=O)NNC(=O)CCc2ccccc2)cc1`, the “activity, negative = inhibition” value is 7.05% (inactive).

For the compound `CC(=O)NCCNc1cc(-c2ccccc2CN(C)C)ncn1`, the activity, negative = inhibition was 10% [at 2.29 µM] (inactive).

On to `CCOC(=O)c1[nH]c2cc(OC)c(OC)cc2c1NC(=O)c1nonc1C`, for which the AC50 was 0.708 µM (active).

With `O=C(/C=C/c1cccc(Cl)c1)Nc1ccncc1`, the AC50 was 0.0447 µM (active).

Take `CCOC(=O)c1c(C)n(C)c2ccc(OC)c(NC(=O)CN3CCCCC3)c12`: the “activity, negative = inhibition” value is -6.07% (inactive).
